96 compounds from PubChem BioAssay AID1850 (Southern Research Specialized Biocontainment Screening …, 2009) can be followed below.

What is called inhibition is the relative decrease from the control value, in per cent.

The structures appear in SMILES notation. The whole screen tested about 310,000 compounds, of which about 1,000 (0.32%) were called active. The list is a sample of the results. Entries with a potency or affinity are not part of this list. A number with no mark means an inactive call. How the calls were made is not given here.

The assay can be described thus: PhoP regulon inhibitors, Salmonella typhi PhoP promoter GFP reporter, confirmatory (AID 1850).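 Further: 0% = induced wells with vehicle and 100% = uninduced wells.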 Conditions: fluorescence, 4 h, at 50 µM, stronger effect = higher value.
Consider `c1ccc(-c2cc(-c3ccncc3)nc3ccc4ccccc4c23)cc1`, for which the inhibition is -9.12%.
In the case of `N#C/C(=C\c1ccc([N+](=O)[O-])o1)c1nc2ccccc2[nH]1` it was 7.25%; in that of `Cc1ccc2nc(/C(C#N)=C/c3ccc(-c4cccc([N+](=O)[O-])c4)o3)[nH]c2c1`, -10.4%; in that of `COC(=O)c1[nH]c2cc(OC)ccc2c1NC(=O)c1ccc2c(c1)OCO2`, -8.72%.
Under `O=C(Nc1cccnc1)c1ccc(Br)s1` stands 12.6%; under `CCc1cc(C(=O)Nc2ccc(OC)nc2)sc1C`, 4.89%; under `COc1ccc(NC(=O)c2cccs2)cn1`, 2.51%.
Under `CCc1sc(C(=O)Nc2cccnc2)cc1Br` stands -8.13%.
For `O=S(=O)(c1ccc(-c2csc(-c3cccnc3)n2)cc1)N1CCCC1`, the inhibition is 0%.
Regarding `Cc1cc(C)n(CC(O)Cn2cnc3c2c(=O)n(C)c(=O)n3C)n1` (stereo unspecified), the inhibition was -7.83%.
Under `CCN(CC(=O)NCc1ccc(Cl)cc1)C(=O)CSc1cccc(C(F)(F)F)c1` stands 5.75%.
In the case of `COc1ccc(C2=NN(CN3C(=O)C(=O)c4ccccc43)C(c3ccc(OC)cc3)C2)cc1` (stereo unspecified) it was -8.46%; in that of `Cc1nc2c(C#N)cnn2c2c1CCN(Cc1ccccc1)N2C`, 0.51%.
Under `Nc1cc(N2CCCCCC2)c2nonc2c1[N+](=O)[O-]` stands -0.89%; under `Nc1ccc2nonc2c1[N+](=O)[O-]`, -75.7%; under `COCCn1c(=S)[nH]c2cc(C(=O)NCCCN3CCOCC3)ccc2c1=O`, -1.91%.
As to `O=C(NC1CCSC1=O)c1cccc(Cl)c1` (stereo unspecified), the inhibition is 3.01%.
In the case of `CN1/C(=C\C=O)C(C)(C)c2ccccc21` it was 1.84%.
Under `CCN1/C(=C\C=C\C2=[N+](CC)c3ccccc3C2(C)C)C(C)(C)c2ccccc21` stands -46.5%.
In the case of `O=C(Nc1cc2c3c(c1)CC(=O)N3CCC2)c1cccc(F)c1` it was 6.53%; in that of `O=C(c1ccc(F)cc1)c1ccc(N2CCCCC2)cc1`, -11.2%.
On to `CN(CC(=O)Nc1ccc(S(N)(=O)=O)cc1)c1ccccc1`, for which the inhibition is 14.4%.
Under `CSc1ccccc1C(=O)Nc1cc(C)ccc1C` stands 7.98%.
Under `Cc1ccccc1NC(=O)c1ccccc1O` stands 4.26%; under `O=[N+]([O-])c1cccc(-c2cc3ccccc3[nH]2)c1`, -7.23%; under `O=C(N/N=C/c1cc2ccccc2[nH]1)c1ccccc1Cl`, 12.6%.
Under `COc1ccc(N(CC(=O)N2CCN(c3cc(C)ccc3C)CC2)S(=O)(=O)c2c(C)noc2C)cc1` stands 4.32%; under `CCC(C)NC(=O)C1c2ccccc2C(=O)N(c2ccc(OC)cc2)C1c1ccc(OC)cc1` (stereo unspecified), -3.48%.
Turning to `O=C(N/N=C/c1cc(Br)c(O)c(Br)c1)c1cccnc1`, the inhibition was 19.1%.
Under `Nc1nonc1-n1nnc(C(=O)N/N=C/c2ccc(Br)cc2)c1CSC1=NCCS1` stands 6.84%.
In the case of `O=C(N/N=C/c1ccccc1Cl)c1ccncc1` it was -2.44%.
`O=C(N/N=C/c1cc2c(cc1Cl)OCO2)c1ccncc1`: the inhibition is -3.87%.
In the case of `O=C(N/N=C/c1ccc(O)cc1O)c1ccncc1` it was 1.18%; in that of `O=C(N/N=C/c1cc2ccccc2nc1Cl)c1ccncc1`, -3.32%.
`Nc1nonc1-n1nnc(C(=O)N/N=C/c2c(Cl)cccc2Cl)c1CSC1=NCCS1`: the inhibition is -8.07%.
For the compound `O=C(N/N=C/c1cc(Br)c(O)c(Br)c1O)c1cccnc1`, the inhibition is -12.7%.
For the compound `COc1ccc(CNC(=O)CCNS(=O)(=O)c2ccc(Br)s2)cc1`, the inhibition was -1.05%.
In the case of `O=C(CN1C(=O)C2C3C=CC(C3)C2C1=O)Nc1nc(SCc2ccc(Cl)cc2)n[nH]1` (stereo unspecified) it was 3.67%.
Under `O=C(O)COCC(=O)NC1CCN(Cc2ccccc2)CC1` stands -0.41%; under `CC(CN1CCCCC1)OC(=O)c1ccccc1F` (stereo unspecified), -3.63%.
In the case of `Cc1nn(C(C)C(=O)NC2CCC(C)CC2)c(=O)c2nn(-c3ccccc3)c(C)c12` (stereo unspecified) it was -5.27%; in that of `Cc1ccc(Cl)cc1NC(=O)C1CC(=O)Nc2ncnn21` (stereo unspecified), -13%; in that of `O=C(N/N=C/c1ccc(Cl)cc1Cl)c1ccncc1`, -12.1%.
Turning to `O=C1NCCCC1C(=O)N/N=C/c1ccccc1O` (stereo unspecified), the inhibition was -6.72%.
Under `Nc1nonc1C(=O)N/N=C/c1cc2c(cc1Br)OCO2` stands -18.8%; under `CNC(=S)N/N=C/c1cc(Br)cc(Br)c1O`, 6.75%.
With `O=C(C[n+]1ccccc1)N/N=C/c1cc(Br)cc(Br)c1O`, the inhibition is 1.91%.
In the case of `O=C(N/N=C/c1coc2ccc(Cl)cc2c1=O)c1ccncc1` it was -3.86%; in that of `Nc1nonc1C(=O)N/N=C/c1ccc(Br)o1`, -7.75%.
Under `O=C(N/N=C/c1ccccc1O)NC12CC3CC(CC(C3)C1)C2` stands 6.48%; under `CCOC(=O)C1CCCCN1Cc1cccc(OC)c1OC` (stereo unspecified), -6.91%.
Under `CCC(=O)NC(=S)Nc1ccc(NC(=O)c2ccco2)c(OC)c1` stands -4.57%; under `Cc1cc(=O)c(C(=O)O)nn1-c1cccc(C(F)(F)F)c1`, 3.22%.
Regarding `Cc1[nH]n(-c2ccccc2)c(=O)c1/C=N/NC(=O)c1ccc(O)cc1O`, the inhibition is 4.8%.
Under `Cc1ccc(C)c(CN2CCC(CNC(=O)CCc3nnc4ccc(N5CCCCC5)nn34)CC2)c1` stands -0.65%.
Take `O=C(CSc1nnc(CNC(=O)c2cccs2)o1)Nc1cccc(Cl)c1`: the inhibition is -8.62%.
As to `O=C(CC1SC(N2CCCC2)=NC1=O)Nc1ccc(C(=O)N2CCN(c3cccc(Cl)c3)CC2)cc1` (stereo unspecified), the inhibition is -3.88%.
As for `Cc1ccc(S(=O)(=O)N[C@@H](CO)C(=O)N[C@@H](Cc2ccc(O)cc2)C(=O)O)cc1`, the inhibition is 3.35%.
Under `Cc1ccc2c(c1)NC(=O)C(CC(=O)NCCCN1CCCCC1)O2` (stereo unspecified) stands -5.47%.
`COc1cc(Cl)c(C)cc1NC(=O)CCCN1C(=O)CCC1=O`: the inhibition was -6.87%.
Under `CN1CCN(C(=O)c2ccc(CS(=O)Cc3ccc(Cl)cc3)o2)CC1` (stereo unspecified) stands -3.59%; under `COc1cccc(CNS(=O)(=O)c2ccc(S(=O)(=O)NC3CC3)cc2)c1`, 0.68%.
In the case of `CCCc1cc(=O)oc2c3c(cc(OCC(=O)N4CCC[C@H]4C(=O)O)c12)OC(C)(C)CC3` it was -1.72%; in that of `COc1ccc(CNC(=O)CSc2nnnn2-c2ccc(O)cc2)cc1`, 4.45%; in that of `Cc1ccc(CN2CCC(CNS(=O)(=O)c3ccc(-c4ccc(=O)[nH]n4)s3)CC2)cc1`, -17.1%.
Under `Cc1ccc(Nc2nc(N)nc(CSC(=S)N3CCN(c4ccccc4)CC3)n2)cc1` stands 5.34%; under `COc1ccccc1NC(=O)Nc1ccc(CC#N)cc1`, -23.3%; under `O=c1oc2ccccc2n1Cc1ccccc1F`, 0.75%.
`O=c1[nH]cc(NCCc2ccccc2)c(=O)[nH]1`: the inhibition was 2.68%.
In the case of `O=C(CNC(=O)c1ccncc1)N/N=C/c1cc(Br)ccc1O` it was 14.9%; in that of `O=C(N/N=C/c1cc(Cl)ccc1O)c1ccc(Br)cc1`, -15.2%; in that of `O=C(N/N=C/c1cc(Br)cc(Br)c1O)c1cccc(S(=O)(=O)N2CCOCC2)c1`, 17.9%.
In the case of `COc1c(Br)cc(Br)cc1/C=N/NC(=O)c1ccncc1` it was -12.1%.
In the case of `CC(=O)Nc1ccc(C(=O)N/N=C/c2cc(Br)cc(Br)c2O)cc1` it was -13.1%; in that of `O=C(N/N=C/c1cc([N+](=O)[O-])ccc1O)c1ccncc1`, 12.7%; in that of `O=C(CP(=O)(c1ccccc1)c1ccccc1)N/N=C/c1cc(Br)cc(Br)c1O`, -0.96%.
With `O=C(N/N=C/c1cccnc1)c1cccc(Cl)c1`, the inhibition was 41%.
In the case of `COc1ccccc1C(=O)Nc1nnc(SCC(=O)Nc2ccc3c(c2)oc2ccccc23)s1` it was -0.02%.
Under `COc1cc(/C=C2/NC(=O)NC2=O)ccc1OCC(=O)Nc1ccc(F)cc1` stands 1.58%.
Under `C=CCn1c(CSc2ccc(C)cc2)n[nH]c1=S` stands 2.92%; under `Cn1ncc(Cl)c1C(=O)N1CCN(c2ncccn2)CC1`, 10.1%; under `Cc1cccc(NC(=O)COC(=O)CCCC2=NS(=O)(=O)c3ccccc3N2)c1`, -3.69%.
For `C=C(C)CC1N(c2cccc(OC)c2)C(=O)C2C(C(=O)O)C3C=CC21O3` (stereo unspecified), the inhibition was -1.1%.
`CCCCn1c(=O)[nH]c(=O)c2c1nc(-c1cc(Br)ccc1OC)n2C`: the inhibition is 1.08%.
Under `O=C(CSC(=S)N1CCCC1)Nc1ncc(Cl)cc1Cl` stands -5.14%.
In the case of `CC(O)(CS(=O)(=O)Cc1ccccc1)C(=O)Nc1ccc(C(F)(F)F)cc1` (stereo unspecified) it was 9.99%; in that of `CCc1ccccc1NC(=O)COc1cccc(-n2cnnn2)c1`, -5.08%.
In the case of `CC(C)OCCCNC(=O)c1ccc(NC(=O)C2=CSCCO2)cc1` it was -8.42%; in that of `COc1ccc(S(=O)(=O)N2CCN(c3ncccn3)CC2)cc1[N+](=O)[O-]`, -20.4%; in that of `Cc1cc(C)n(-c2nc(O)cc(=O)[nH]2)n1`, -1.88%.
As for `Cc1ccc(Nc2cc(C)nn2-c2nc(C)cc(C)n2)cc1`, the inhibition was 5.85%.
Under `Cc1cc(C)n(-c2nnc(C)c(=O)[nH]2)n1` stands -0.21%; under `Cc1cc(Nc2ccccc2)n(-c2nc3ccccc3[nH]2)n1`, -0.39%; under `FC(F)(F)c1cccc(Oc2cc(C(F)(F)F)nc(-c3ccccn3)n2)c1`, 1.08%.
Under `CCOc1ccc(N2C(=O)C3ON(c4ccccc4)C(c4cccs4)C3C2=O)cc1` (stereo unspecified) stands 9.38%.
Take `CCCCC(=O)N1CCN(c2nc3ccc(F)cc3s2)CC1`: the inhibition is -7.63%.
